Measured values from the supplement of paper PMC11219838.
Unmarked numbers belong to inactive results.

Tested on: Caenorhabditis elegans L1 (N2)
Assay: survival and reproduction score of C. elegans L1 (0: 0-10 living worms, 1: 11-20, 2: 21-50, 3: >50, 4: overgrown) (score 0-4); higher = more worms, less nematicidal, active = 1 or less; extreme values may be limits of the assay
Conditions: 60 µM; 6 days; temperature: 20 °C
Method in brief: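 Compound was pinned to a final 60 µM (0.6% v/v DMSO) into 96-well wells, each holding about 20 synchronized C. elegans N2 L1s and E. coli HB101 in liquid NGM. After 6 days of shaking at 200 rpm and 20 °C in sealed plates, the worms in each well were examined. The ordinal readout of survival and reproduction, based on living worms per well, was assessed under a dissection microscope. On this scale 0 meant 0–10 worms and 4 meant overgrown, starved wells, and two biological replicates were averaged.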

Structure (SMILES) | survival and reproduction score
CC(=O)Nc1ccc(C(=O)CSc2nnc(-c3cccc(Br)c3)o2)cc1 | 4
O=C(CSc1nnc(-c2cccc3ccccc23)o1)Nc1cccc(F)c1 | 4
CCNC(=O)c1ccccc1-c1nc(-c2ccccc2)no1 | 4
Cc1ccc(OC(C)c2nc(-c3cccnc3)no2)cc1 (stereo not drawn) | 4
O=C(CSc1nnc(-c2cccc(F)c2)o1)Nc1ccccc1C(=O)c1ccccc1 | 4
COc1ccc(-c2noc(-c3ccccc3Br)n2)cc1 | 4
Cc1ccc(-c2nnc(SCC(=O)Nc3ccc(F)cc3)o2)cc1 | 4
Cc1cc(Br)ccc1OCc1nc(-c2cccnc2)no1 | 4
CC(C)(C)c1ccc(OCc2nc(-c3ccccc3)no2)cc1 | 4
Cc1ccc(-c2nc(-c3ccncc3)no2)cc1Cl | 0 (active)
COc1ccc(-c2noc(-c3cccc(C)c3)n2)cc1 | 0 (active)
COc1ccc(-c2noc(-c3cccc(Br)c3)n2)cc1 | 4
COc1nc(-c2ccc(C)cc2)ccc1-c1noc(C)n1 | 4
O=C(CSc1nnc(-c2ccc(Cl)cc2Cl)o1)c1ccc2c(c1)OCCO2 | 4
Clc1ccc(-c2nc(-c3ccncc3)no2)cc1Cl | 4
Cc1ccccc1-c1nnc(SCc2ccc(F)cc2)o1 | 3.5
Cc1ccc(OCc2nc(-c3ccccc3Cl)no2)cc1C | 2
c1ccc(-c2noc(COc3cccc4ccccc34)n2)nc1 | 4
Cc1c(C)n(C(=O)CSc2nnc(-c3ccccc3)o2)c2ccccc12 | 4

Structure (SMILES) | survival and reproduction score
CCCCSc1nnc(-c2ccc(Br)cc2)o1 | 0 (active)
COc1nc(C)ccc1-c1noc(-c2ccc(C(C)(C)C)cc2)n1 | 4
Cc1ccc(-c2noc(COc3ccc(Br)cc3)n2)cc1 | 4
Cc1cc(OCc2nc(-c3ccncc3)no2)ccc1Cl | 4
CCOc1nc(C)ccc1-c1noc(-c2cccc(C)c2)n1 | 4
Cc1ccc(-c2noc(-c3ccc(C)cc3Cl)n2)cc1 | 4
Cc1ccc(-c2nnc(SCC(=O)Nc3cc(C)c(C)cc3Br)o2)cc1 | 4
Cc1ccc(-c2noc(C3CCCCC3)n2)cc1 | 0 (active)
c1ccc2c(OCc3nc(-c4ccncc4)no3)cccc2c1 | 4
Cc1ccc(-c2noc(COc3ccccc3Cl)n2)cc1 | 4
COc1ccc(-c2noc(-c3ccccc3Cl)n2)cc1 | 4
Cc1cc(OC(C)c2nc(-c3cccnc3)no2)ccc1Cl (stereo not drawn) | 4
O=C(CSc1nnc(-c2cccc(Br)c2)o1)c1ccccc1 | 4
CC(=O)Nc1cccc(-c2nnc(SCc3ccc(F)cc3)o2)c1 | 4
O=C(NC1CCCCC1)c1ccccc1-c1nc(-c2ccc(F)cc2)no1 | 4
Cc1ccc(OCc2nc(-c3ccc(Cl)cc3)no2)cc1C | 4
Clc1ccc(OCc2nc(-c3ccccn3)no2)c(Br)c1 | 4
COc1ccc(-c2noc(COc3ccccc3)n2)cc1 | 0 (active)
CCn1c(SCc2nc(-c3cccs3)no2)nnc1-c1ccco1 | 2
